Data taken from PubChem BioAssay.
Several values for one entry are separate records, joined by “and”; a condition that tells them apart may be missing. Equal entries are not always repeated. Activity calls are given as the source filed them.

Assays:
[1] = optical density shifts of acrAB sulA E. coli – strain DRC41, OD650, 48 h, E. coli filamentation inducer project, primary screen (AID 1152); conditions: higher = more signal, called active from +8 up or from −8 down;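 note: E. coli MC1000 strain DRC41 lacking acrAB efflux pump and sulA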
[2] = probe aLefty1 binding on compound microarray – biochemical, small-molecule microarray, 635/667 nm fluorescence, primary screen (AID 1153); conditions: higher = more signal;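 note: score merges spot fluorescence with signal-to-noise ratio from the scanned slide images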
[3] = plasmodial surface anion channel blockers, osmotic lysis – cell-based, P. falciparum Indochina, OD700, 1 h, primary screen (AID 1154); conditions: P. falciparum Indochina infected RBC osmotic lysis, higher = more signal, called active from +8 up or from −8 down
[4] = plasmodial surface anion channel blockers, osmotic lysis – cell-based, P. falciparum Indochina, OD700, 2 h, primary screen (AID 1155);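 note: lysis reports solute entry through the parasite surface anion channel PSAC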; conditions: P. falciparum Indochina infected erythrocytes, higher = more signal, called active from +8 up or from −8 down
[5] = changes in parasitized red cell lysis, either direction – P. falciparum Indochina, OD700, 3 h, PSAC antagonist project, primary screen (AID 1156); conditions: P. falciparum-infected erythrocytes, osmotic lysis, higher = more signal, called active from +8 up or from −8 down
[6] = plasmodial surface anion channel blockers, osmotic lysis – cell-based, P. falciparum Indochina, OD700, 18 h, primary screen (AID 1157); conditions: P. falciparum Indochina infected erythrocytes, osmotic lysis OD700, 18 h; higher = more signal, called active from +8 up or from −8 down
[7] = S6 kinase pathway phospho-S6 level changes – cell-based, A549, cytoblot, luminescence, serum-stimulated, primary screen (AID 1158); conditions: 5 h, higher = more signal;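 note: serum-stimulated A549 lung adenocarcinoma cells; signal is phosphorylated S6 detected by cytoblot immunostaining with HRP secondary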
[8] = target: NADPH oxidase 2 (Homo sapiens) (UniProt P04839); assay: compounds shifting NOX2 Amplex Red fluorescence – cell-based, HEK293-NOX2, PMA-stimulated, NOX inhibitor project, primary screen (AID 1159); conditions: 45 min, higher = more signal, called active from +8 up or from −8 down; note: test concentration not given here
Sequence of NADPH oxidase 2 (Homo sapiens) (P04839 whole entry, looked up): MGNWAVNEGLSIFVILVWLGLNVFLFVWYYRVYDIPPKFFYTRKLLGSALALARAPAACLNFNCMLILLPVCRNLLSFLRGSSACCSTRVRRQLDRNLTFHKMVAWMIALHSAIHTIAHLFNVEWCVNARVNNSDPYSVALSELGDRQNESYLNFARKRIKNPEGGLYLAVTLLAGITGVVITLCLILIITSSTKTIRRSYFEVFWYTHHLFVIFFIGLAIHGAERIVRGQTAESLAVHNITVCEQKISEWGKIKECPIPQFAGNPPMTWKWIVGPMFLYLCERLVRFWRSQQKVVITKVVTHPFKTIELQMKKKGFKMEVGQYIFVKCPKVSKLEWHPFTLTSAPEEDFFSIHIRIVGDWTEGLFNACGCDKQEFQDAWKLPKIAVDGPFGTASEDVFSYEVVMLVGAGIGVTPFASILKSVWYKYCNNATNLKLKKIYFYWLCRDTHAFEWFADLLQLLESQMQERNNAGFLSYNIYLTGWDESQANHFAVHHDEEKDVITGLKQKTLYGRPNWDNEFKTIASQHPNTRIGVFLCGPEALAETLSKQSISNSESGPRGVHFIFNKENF

[9] = target: NADPH oxidase 4 (Homo sapiens) (UniProt Q9NPH5); assay: compounds shifting NOX4 Amplex Red fluorescence – cell-based, HEK293-NOX4, tetracycline-induced, NOX inhibitor project, primary screen (AID 1160); conditions: HEK293-NOX4, Amplex Red H2O2 fluorescence, 45 min; higher = more signal, called active from +8 up or from −8 down
Sequence of NADPH oxidase 4 (Homo sapiens) (Q9NPH5 whole entry, looked up): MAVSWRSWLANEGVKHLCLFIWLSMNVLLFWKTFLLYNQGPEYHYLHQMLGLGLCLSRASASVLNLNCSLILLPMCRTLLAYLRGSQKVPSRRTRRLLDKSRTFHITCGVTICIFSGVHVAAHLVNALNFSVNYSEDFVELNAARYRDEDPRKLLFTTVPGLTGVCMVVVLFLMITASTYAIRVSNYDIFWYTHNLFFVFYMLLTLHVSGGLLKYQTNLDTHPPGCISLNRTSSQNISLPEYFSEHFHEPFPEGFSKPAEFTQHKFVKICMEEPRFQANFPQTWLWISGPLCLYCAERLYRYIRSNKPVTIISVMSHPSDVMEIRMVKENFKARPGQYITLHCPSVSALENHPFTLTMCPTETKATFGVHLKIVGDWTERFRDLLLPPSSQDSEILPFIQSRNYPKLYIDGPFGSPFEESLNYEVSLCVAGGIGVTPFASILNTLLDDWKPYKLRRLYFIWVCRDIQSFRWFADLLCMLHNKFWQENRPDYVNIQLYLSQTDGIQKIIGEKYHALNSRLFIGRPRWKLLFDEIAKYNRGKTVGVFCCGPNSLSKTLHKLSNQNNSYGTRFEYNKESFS

[10] = target: NADPH oxidase 5 (Homo sapiens) (UniProt Q96PH1); assay: compounds shifting NOX5 Amplex Red fluorescence – cell-based, HEK293-NOX5, NOX inhibitor project, primary screen (AID 1161); conditions: HEK293-NOX5, ionomycin, 45 min, higher = more signal
Sequence of NADPH oxidase 5 (Homo sapiens) (Q96PH1 whole entry, looked up): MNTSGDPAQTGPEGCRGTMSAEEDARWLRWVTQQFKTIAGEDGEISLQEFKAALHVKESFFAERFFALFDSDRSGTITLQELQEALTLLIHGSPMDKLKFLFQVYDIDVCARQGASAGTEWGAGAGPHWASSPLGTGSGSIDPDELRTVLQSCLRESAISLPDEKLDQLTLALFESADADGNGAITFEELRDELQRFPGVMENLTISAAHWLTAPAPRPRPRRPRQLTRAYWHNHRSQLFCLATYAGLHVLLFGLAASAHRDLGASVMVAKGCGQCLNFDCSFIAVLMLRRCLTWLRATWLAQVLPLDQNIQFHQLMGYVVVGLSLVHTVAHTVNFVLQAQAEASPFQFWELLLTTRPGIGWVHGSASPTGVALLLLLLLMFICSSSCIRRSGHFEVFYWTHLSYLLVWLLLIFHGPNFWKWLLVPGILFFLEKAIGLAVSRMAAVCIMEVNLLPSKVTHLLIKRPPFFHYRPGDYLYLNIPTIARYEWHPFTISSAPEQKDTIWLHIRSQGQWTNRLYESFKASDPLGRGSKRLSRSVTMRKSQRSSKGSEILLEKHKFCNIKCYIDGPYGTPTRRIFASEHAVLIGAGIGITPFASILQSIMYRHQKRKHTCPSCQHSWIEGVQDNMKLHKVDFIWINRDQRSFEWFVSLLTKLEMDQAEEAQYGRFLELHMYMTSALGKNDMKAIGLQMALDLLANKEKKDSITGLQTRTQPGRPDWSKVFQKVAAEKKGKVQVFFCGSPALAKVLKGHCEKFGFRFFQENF

[11] = compound effects on lung adenocarcinoma cell viability – A549, calcein-AM fluorescence, 48 h, basal, profiling panel (AID 1162); conditions: higher = more signal; note: test concentration not given here
[12] = compound effects on differentiated 3T3-L1 adipocyte viability – cell-based, 3T3-L1 adipocytes, calcein-AM fluorescence, 48 h, basal, profiling panel (AID 1163); conditions: 3T3-L1 adipocytes viability, higher = more signal; note: test concentration not given here
[13] = compound effects on hepatocellular carcinoma cell viability – HepG2, calcein-AM fluorescence, 48 h, basal, profiling panel (AID 1164); conditions: higher = more signal; note: test concentration not given here
[14] = compound effects on multiple myeloma cell viability – MM1S, calcein-AM fluorescence, 48 h, basal, profiling panel (AID 1165); conditions: higher = more signal; note: test concentration not given here
[15] = calcein-AM signal in unstimulated myeloma cells – cell-based, calcein-AM fluorescence, 48 h, PK04 Diversity Set, profiling panel (AID 1166); conditions: RPMI8226 myeloma viability, higher = more signal;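 note: cells grown under basal conditions without added stimulus; test concentration not given here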
[16] = JC-1 mitochondrial signal, unstimulated HepG2 cells – cell-based, JC-1 fluorescence, 24 h, 100 nL compound, profiling panel (AID 1167); conditions: HepG2 mitochondrial potential, higher = more signal; note: test concentration not given here
[17] = JC-1 mitochondrial signal, unstimulated adipocytes – cell-based, JC-1 fluorescence, 3T3-L1 adipocytes, 24 h, 100 nL compound, profiling panel (AID 1168); conditions: JC-1 mitochondrial fluorescence, higher = more signal, called active from +8 up or from −8 down; note: test concentration not given here
[18] = JC-1 mitochondrial signal, unstimulated myeloma cells – cell-based, JC-1 fluorescence, RPMI8226, 24 h, 100 nL compound, profiling panel (AID 1169); conditions: JC-1 mitochondrial potential fluorescence, higher = more signal; note: test concentration not given here
[19] = JC-1 mitochondrial signal, unstimulated MM1S myeloma – cell-based, JC-1 fluorescence, 24 h, 100 nL compound, profiling panel (AID 1170); conditions: MM1S mitochondrial potential, higher = more signal; note: test concentration not given here
[20] = resazurin metabolic signal in A549 cells – cell-based, resazurin fluorescence, 24 h, PK04 Diversity Set, profiling panel (AID 1171); conditions: A549 viability, higher = more signal, called active from +8 up or from −8 down; note: test concentration not given here

SMILES | z-score [1] | composite z-score [2] | z-score [3] | z-score [4] | z-score [5] | z-score [6] | z-score [7] | z-score [8] | z-score [9] | z-score [10] | z-score [11] | z-score [12] | z-score [13] | z-score [14] | z-score [15] | z-score [16] | z-score [17] | z-score [18] | z-score [19] | z-score [20]
C=CCN(CCCC)C(=O)C1N(CCOCCO)C(=O)C2C(C(=O)O)C3C=CC21O3 (stereo not given) | 0.151 (inactive) and -0.207 (inactive) | -0.191 and -0.454 | 0.461 (inactive) and -0.326 (inactive) | 0.703 (inactive) and 0.124 (inactive) | -0.668 (inactive) and -0.506 (inactive) | 0.0875 (inactive) and 0.111 (inactive) | -0.0621 and 0.53 | 0.502 (inactive) and 0.676 (inactive) | -1.77 (inactive) and -2.02 (inactive) | -0.512 and 0.152 | -0.397 and -0.276 | 0.28 and -0.404 | -1.2 and -1.42 | 0.929 and 0.966 | -0.234 and 0.295 | -0.419 and -0.964 | -0.309 (inactive) and -0.776 (inactive) | 0.563 and 0.0271 | 0.0912 and -0.0623 | -0.169 (inactive) and -0.593 (inactive)
C=CCN(C(=O)C1N(CCCCCCO)C(=O)C2C(C(=O)O)C3C=CC21O3)c1ccc(OC)cc1 (stereo not given) | 2.17 (inactive) and 0.932 (inactive) | 0.153 and 0.659 | 0.12 (inactive) and -0.718 (inactive) | -1.31 (inactive) and 0.0039 (inactive) | -0.398 (inactive) and -0.196 (inactive) | -1.43 (inactive) and -0.157 (inactive) | 0.441 and -0.173 | 0.846 (inactive) and 0.381 (inactive) | -0.0568 (inactive) and -0.682 (inactive) | 1.3 and 0.105 | 1.37 and 0.282 | 0.743 and -0.0063 | -0.46 and 0.428 | 0.315 and -1.1 | 0.432 and 0.269 | 0.113 and -0.546 | 0.74 (inactive) and 0.861 (inactive) | -0.875 and -0.0778 | 1.02 and 1.2 | 1.09 (inactive) and 0.416 (inactive)
CCN1C(=O)[C@H]2[C@H]3[C@H](O)[C@H](O)CC(=NOC[C@@H](O)COCc4ccco4)[C@@H]3CC[C@H]2C1=O | -0.423 (inactive) and -0.268 (inactive) | -0.0877 and -0.101 | -0.0538 (inactive) and 1.03 (inactive) | -0.0403 (inactive) and 0.0127 (inactive) | -0.534 (inactive) and 1.78 (inactive) | -0.21 (inactive) and 0.464 (inactive) | 0.485 and 0.312 | -0.535 (inactive) and 0.394 (inactive) | -1.86 (inactive) and -0.599 (inactive) | -0.844 and -0.174 | 0.107 and -0.737 | -0.233 and 1.1 | -0.417 and -0.814 | 0.0026 and 0.228 | -1.35 and -1.38 | -0.48 and -0.487 | -0.844 (inactive) and -0.925 (inactive) | 0.0424 and 0.122 | 0.104 and 0.0266 | -0.767 (inactive) and -1.14 (inactive)
CCOC(=O)[C@@H]1CC=C2CC1C(=O)N1CCC[C@@H]1[C@H]2O[Si](C)(C)C(C)(C)C (stereo not given in full) | -1.02 (inactive) and -0.796 (inactive) | -0.199 and -0.417 | -0.0845 (inactive) and 0.699 (inactive) | -0.474 (inactive) and 0.0056 (inactive) | -0.495 (inactive) and 0.882 (inactive) | -0.0374 (inactive) and 0.133 (inactive) | 0.308 and -0.0299 | -0.0861 (inactive) and -0.161 (inactive) | 1.2 (inactive) and -0.116 (inactive) | -1.02 and -2.48 | -0.366 and -0.566 | -0.0834 and 0.84 | -0.45 and -1.76 | -0.204 and -0.227 | -1.71 and -2.37 | -1.48 and 0.214 | -0.649 (inactive) and 0.192 (inactive) | -0.0804 and 0.132 | 0.144 and 0.321 | 0.016 (inactive) and 2.5 (inactive)
CC(C)OC(=O)C=C1C[C@@H](c2ccccc2)O[C@@H](c2ccccc2)O1 | 0.676 (inactive) and 0.585 (inactive) | -0.0984 and 0.149 | 15.2 (active) and 23.2 (active) | 1.94 (inactive) and 5.46 (inactive) | 0.369 (inactive) | 1.03 (inactive) and 1.37 (inactive) | -0.104 and -0.0136 | -0.124 (inactive) and -0.0606 (inactive) | -0.00431 (inactive) and -1.01 (inactive) | -0.39 and -0.392 | 0.604 and -0.204 | 0.211 and 0.24 | 1.57 and 0.805 | -1.8 and -3.29 | -0.192 and -1.79 | 1.06 and -0.0936 | 0.383 (inactive) and 1.71 (inactive) | -0.374 and -0.422 | -2.57 and -3.36 | 1.28 (inactive) and 0.255 (inactive)
C=CCN(Cc1ccccc1)C(=O)C1N(c2c(Cl)cccc2CO)C(=O)C2C(C(=O)O)C3C=CC21O3 (stereo not given) | 3.44 (inactive) and 0.465 (inactive) | -0.147 | -0.97 (inactive) and 0.504 (inactive) | -0.994 (inactive) and 0.698 (inactive) | -0.847 (inactive) and 0.14 (inactive) | -1.32 (inactive) and 0.357 (inactive) | 1.33 and -0.0264 | 0.00151 (inactive) and 0.1 (inactive) | -0.574 (inactive) and -0.406 (inactive) | -0.259 and -0.994 | 1.45 and -0.228 | 0.38 and 0.802 | 1.07 and 0.0456 | 2.15 and 0.815 | 0.381 and -0.937 | 0.992 and -1.25 | 1.53 (inactive) and -0.0316 (inactive) | -0.817 and -0.0516 | 1.03 and 0.278 | 2.19 (inactive) and -0.851 (inactive)
